# The supplement of paper PMC7724964
# T1: PPWD1 486-646 Pro_isomerase (domain begin residue: 486, domain end residue: 646), Q96BP3
# T1 chain: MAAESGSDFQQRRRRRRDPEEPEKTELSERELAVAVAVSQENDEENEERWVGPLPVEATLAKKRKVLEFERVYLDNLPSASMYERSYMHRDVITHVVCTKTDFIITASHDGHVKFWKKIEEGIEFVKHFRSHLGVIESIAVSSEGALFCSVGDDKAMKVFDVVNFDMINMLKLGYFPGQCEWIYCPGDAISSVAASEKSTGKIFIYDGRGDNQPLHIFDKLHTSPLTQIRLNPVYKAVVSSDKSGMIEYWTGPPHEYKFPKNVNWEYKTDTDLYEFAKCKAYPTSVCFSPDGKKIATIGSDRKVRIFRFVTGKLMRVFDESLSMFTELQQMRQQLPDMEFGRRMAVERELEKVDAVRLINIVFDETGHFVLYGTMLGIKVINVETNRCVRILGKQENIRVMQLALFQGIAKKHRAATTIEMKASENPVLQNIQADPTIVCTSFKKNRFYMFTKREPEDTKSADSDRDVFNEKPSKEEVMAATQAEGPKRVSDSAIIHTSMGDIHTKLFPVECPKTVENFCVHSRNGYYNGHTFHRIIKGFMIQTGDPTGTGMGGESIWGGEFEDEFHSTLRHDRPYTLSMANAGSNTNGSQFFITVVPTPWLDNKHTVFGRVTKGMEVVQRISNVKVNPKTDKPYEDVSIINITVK
# T2: PUF60 460-559 RRM_3 (domain begin residue: 460, domain end residue: 559), Q9UHX1
# T2 chain: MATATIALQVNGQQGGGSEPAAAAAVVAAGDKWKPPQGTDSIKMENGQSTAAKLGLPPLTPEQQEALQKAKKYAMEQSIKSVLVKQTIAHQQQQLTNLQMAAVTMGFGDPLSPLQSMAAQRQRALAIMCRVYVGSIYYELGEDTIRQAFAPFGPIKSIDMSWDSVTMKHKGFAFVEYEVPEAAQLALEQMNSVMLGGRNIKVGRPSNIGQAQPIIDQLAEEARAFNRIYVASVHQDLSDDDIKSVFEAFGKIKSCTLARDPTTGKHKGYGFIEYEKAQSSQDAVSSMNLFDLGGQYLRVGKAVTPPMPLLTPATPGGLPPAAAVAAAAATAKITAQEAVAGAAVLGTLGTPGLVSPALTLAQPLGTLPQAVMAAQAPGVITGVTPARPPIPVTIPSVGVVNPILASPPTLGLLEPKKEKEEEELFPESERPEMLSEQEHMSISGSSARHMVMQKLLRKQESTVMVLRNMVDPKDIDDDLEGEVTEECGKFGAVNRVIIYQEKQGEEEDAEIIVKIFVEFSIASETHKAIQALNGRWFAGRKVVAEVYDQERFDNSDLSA
# T3: PPARG 233-505 Hormone_recep (domain begin residue: 233, domain end residue: 505), P37231
# T3 chain: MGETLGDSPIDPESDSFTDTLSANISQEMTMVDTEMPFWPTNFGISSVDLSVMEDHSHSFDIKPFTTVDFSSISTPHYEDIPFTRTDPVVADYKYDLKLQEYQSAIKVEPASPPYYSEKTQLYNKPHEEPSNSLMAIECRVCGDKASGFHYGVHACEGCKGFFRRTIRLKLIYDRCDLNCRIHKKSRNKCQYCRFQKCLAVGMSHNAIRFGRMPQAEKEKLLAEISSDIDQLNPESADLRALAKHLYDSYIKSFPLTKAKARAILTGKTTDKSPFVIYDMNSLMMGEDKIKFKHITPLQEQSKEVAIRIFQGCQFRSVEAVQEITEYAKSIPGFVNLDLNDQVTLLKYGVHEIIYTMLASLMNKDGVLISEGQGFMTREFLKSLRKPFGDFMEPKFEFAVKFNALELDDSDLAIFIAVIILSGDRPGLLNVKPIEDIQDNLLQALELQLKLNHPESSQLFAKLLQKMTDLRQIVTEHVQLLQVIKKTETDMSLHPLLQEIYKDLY
# T4: PLEK 120-231 DEP (domain begin residue: 120, domain end residue: 231), P08567
# T4 chain: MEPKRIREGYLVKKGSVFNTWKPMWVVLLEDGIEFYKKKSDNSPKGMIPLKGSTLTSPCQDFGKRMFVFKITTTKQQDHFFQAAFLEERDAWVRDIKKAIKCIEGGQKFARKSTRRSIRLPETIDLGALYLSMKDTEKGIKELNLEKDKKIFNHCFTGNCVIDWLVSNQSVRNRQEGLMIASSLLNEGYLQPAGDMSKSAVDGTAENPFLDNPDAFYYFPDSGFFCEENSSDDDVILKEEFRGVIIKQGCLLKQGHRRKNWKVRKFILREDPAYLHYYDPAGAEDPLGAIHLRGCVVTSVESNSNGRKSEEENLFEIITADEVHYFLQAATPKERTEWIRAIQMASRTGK
# T5: RALA 11-183 Ras (domain begin residue: 11, domain end residue: 183), P11233
# T5 chain: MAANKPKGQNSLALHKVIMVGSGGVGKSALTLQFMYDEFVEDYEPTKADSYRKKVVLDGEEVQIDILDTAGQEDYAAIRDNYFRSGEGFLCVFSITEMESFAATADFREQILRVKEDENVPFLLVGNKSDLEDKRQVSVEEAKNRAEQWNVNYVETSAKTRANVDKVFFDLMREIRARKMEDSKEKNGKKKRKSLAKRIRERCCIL
# T6: RAB5A 15-188 Ras (domain begin residue: 15, domain end residue: 188), P20339
# T6 chain: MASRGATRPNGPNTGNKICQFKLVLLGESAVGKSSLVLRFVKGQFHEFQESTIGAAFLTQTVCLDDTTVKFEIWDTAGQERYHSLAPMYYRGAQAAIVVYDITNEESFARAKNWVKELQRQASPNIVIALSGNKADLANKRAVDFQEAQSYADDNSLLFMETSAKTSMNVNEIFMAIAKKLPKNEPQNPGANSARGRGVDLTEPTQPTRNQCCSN
# Assays:
# Assay in all cases: phage ELISA signal ratio (GST-PRM binding over GST background); higher = stronger binding of peptide-phage to the PRM
# [1] = molecular target: PLEK2 238-353 PH (domain begin residue: 238, domain end residue: 353)
# How it was run: (§1)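 An M13 phage library with randomized hexadecapeptides on the gene-8 major coat protein, each peptide lacking cysteine and flanked by glycine, was selected for five rounds against human peptide recognition domains fused to the C-terminus of glutathione S-transferase (GST) and expressed in 96-well plates. Approximately 48 clones from rounds 4 and 5 went to phage ELISA. The reported value is the ELISA signal on the GST-domain fusion over the signal on GST alone, and positive clones were sequenced.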
# [2] = molecular target: PLEK2 123-229 DEP (domain begin residue: 123, domain end residue: 229)
# How it was run: as §1
# [3] = molecular target: T1, PPWD1 486-646 Pro_isomerase (domain …
# How it was run: as §1
# [4] = molecular target: RANBP1 39-170 Ran_BP1 (domain begin residue: 39, domain end residue: 170), P43487
# How it was run: as §1
# [5] = molecular target: PPIE 138-301 Pro_isomerase (domain begin residue: 138, domain end residue: 301), Q9UNP9
# How it was run: as §1
# [6] = molecular target: T2, PUF60 460-559 RRM_3 (domain begin …
# How it was run: as §1
# [7] = molecular target: T3, PPARG 233-505 Hormone_recep (domain …
# How it was run: as §1
# [8] = molecular target: T4, PLEK 120-231 DEP (domain begin residue: …
# How it was run: as §1
# [9] = molecular target: T5, RALA 11-183 Ras (domain begin residue: …
# How it was run: as §1
# [10] = molecular target: T6, RAB5A 15-188 Ras (domain begin residue: …
# How it was run: as §1
# Chain of PPIE 138-301 Pro_isomerase (domain begin residue: 138, domain end residue: 301), Q9UNP9 (Q9UNP9 whole entry): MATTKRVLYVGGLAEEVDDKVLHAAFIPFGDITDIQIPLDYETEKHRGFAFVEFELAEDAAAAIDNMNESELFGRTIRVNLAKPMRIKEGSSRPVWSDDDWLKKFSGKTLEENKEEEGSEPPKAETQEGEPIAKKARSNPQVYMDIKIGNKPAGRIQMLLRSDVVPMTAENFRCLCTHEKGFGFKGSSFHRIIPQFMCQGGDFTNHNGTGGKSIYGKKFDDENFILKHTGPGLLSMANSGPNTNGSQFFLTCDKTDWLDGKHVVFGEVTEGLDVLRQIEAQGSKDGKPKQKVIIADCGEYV
# Chain of RANBP1 39-170 Ran_BP1 (domain begin residue: 39, domain end residue: 170), P43487 (P43487 whole entry): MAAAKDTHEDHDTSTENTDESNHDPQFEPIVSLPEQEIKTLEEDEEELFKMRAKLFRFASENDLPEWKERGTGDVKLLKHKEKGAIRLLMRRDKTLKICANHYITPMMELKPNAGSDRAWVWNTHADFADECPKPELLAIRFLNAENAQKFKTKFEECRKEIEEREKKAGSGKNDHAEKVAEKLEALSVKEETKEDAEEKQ
binder,measurement,setting,value
MNEHWTEWYWQSQNFV,phage ELISA signal ratio,[1],20.4
YLTWWYDPDHPDWATV,phage ELISA signal ratio,[2],6.35
AVSWGPQWHDFQWALM,phage ELISA signal ratio,[3],8.34
SIKHWEQFYASQPPQI,phage ELISA signal ratio,[1],16.2
WDVALPQEIVWELADK,phage ELISA signal ratio,[4],7.66
PMTWEMWQIDSAQQTV,phage ELISA signal ratio,[5],8.08
TQGKWDMQPTDMHYLS,phage ELISA signal ratio,[6],13.2
ESWGPMEQHSYTEQTE,phage ELISA signal ratio,[5],5.43
GPEMWNLHWQDWYNEV,phage ELISA signal ratio,[1],28.3
PSEDVSWWWQQHLMDI,phage ELISA signal ratio,[7],17.6
MNHAQIQSPLLWSLLW,phage ELISA signal ratio,[7],11.6
FDQLMHEAYTQWQSQQ,phage ELISA signal ratio,[8],31.5
WELALPAEHHEHYWSN,phage ELISA signal ratio,[4],4.36
GTEWWQQMALPPDVVV,phage ELISA signal ratio,[4],7.62
LTHEQMLWQLMDALSE,phage ELISA signal ratio,[9],19.4
HEMFGPQEQSQHMMEW,phage ELISA signal ratio,[5],4.73
LNDHWVAWHLMKNEIQ,phage ELISA signal ratio,[1],14.3
EPTFGPQPQVFFSTNP,phage ELISA signal ratio,[5],17
VYDFIGPQPQTNMASI,phage ELISA signal ratio,[5],21.8
SDVYGPHAHPVHYQDE,phage ELISA signal ratio,[5],8.93
WRMELPVQNHMEVMDL,phage ELISA signal ratio,[4],6.12
MNWGEMWDVRDDQVMV,phage ELISA signal ratio,[6],7.64
AEEHSMSLMSLLLAPS,phage ELISA signal ratio,[7],5.77
VSDMRGVPDSFMDVWD,phage ELISA signal ratio,[4],5.06
DQVLKWNEHWHEWLQA,phage ELISA signal ratio,[1],26.3
WSSKWDVIDKDYGIMH,phage ELISA signal ratio,[6],7.28
QNDGMDKAWVFWHEPT,phage ELISA signal ratio,[1],20.8
DINVTSDMNQHWMQWS,phage ELISA signal ratio,[1],33.1
NKWDMEHWDTEYRSPV,phage ELISA signal ratio,[6],4.03
RPDIMERLQQLMVWHG,phage ELISA signal ratio,[8],4.13
LHPMLTDMLAPNHMEV,phage ELISA signal ratio,[7],18.6
EIEPWWWDPHHENWAM,phage ELISA signal ratio,[2],7.12
PLMMPPEPHWVVNLGI,phage ELISA signal ratio,[5],10.5
ENHVPWVPEARWTTPQ,phage ELISA signal ratio,[5],7.51
DHWDAFYTWQKQNYLD,phage ELISA signal ratio,[1],36.8
WNWENVWGLDQTHPLW,phage ELISA signal ratio,[2],3.15
WDMTLPVLTNHELAYL,phage ELISA signal ratio,[4],9.02
YGMRLPEASQMETWFL,phage ELISA signal ratio,[4],6.18
PESWWESWMMDHEWGS,phage ELISA signal ratio,[7],24.5
EDVELLNKHWYDWAQV,phage ELISA signal ratio,[1],25
LYQEVFEYQGWLCMDL,phage ELISA signal ratio,[9],32.5
SRWDQQPGQWIKLSEN,phage ELISA signal ratio,[6],12
MSGITDWWENPAYWSW,phage ELISA signal ratio,[1],3.86
WDLAEWEMIWQDYMNH,phage ELISA signal ratio,[10],5.62
WLVPLPWEETWQNMSL,phage ELISA signal ratio,[4],5.79
WEDWTYWNDHLHLSPE,phage ELISA signal ratio,[1],8.15
WFDEGMWEVINQYNSL,phage ELISA signal ratio,[8],21.9
DFNAHWLEWHAQHVAL,phage ELISA signal ratio,[1],28.5
WEHLYPWMIPLPGTGV,phage ELISA signal ratio,[4],6.24
MHSELNWWEAMQWDSW,phage ELISA signal ratio,[1],4.7
QDLESWWWSEHLSNIM,phage ELISA signal ratio,[7],14.3
WNWENVWWLDQTHPLW,phage ELISA signal ratio,[2],10.1
EFEMDFWEMWNAWLSQ,phage ELISA signal ratio,[2],14.9
LQTYDWWADVMDHVLN,phage ELISA signal ratio,[8],4.42
TLTATDWWEEWNWGEN,phage ELISA signal ratio,[1],20.9
PDFWWQQQMADIMQWR,phage ELISA signal ratio,[2],21.4
DGKHWADFYSAFPMLA,phage ELISA signal ratio,[1],31.8
